Experimental data reported in PubChem BioAssay (NCATS).
Results filed as inconclusive are left out. Active and inactive are the calls of the source. The call rests on the fitted dose curve; in most records, active means well fitted cell-killing curve with a large enough effect; inconclusive means small, poorly fitted or top-dose-only effect, or effect the other way; inactive means flat fitted curve, though single readings scatter.

The compounds below were run on PA-1 (assay: Primary qHTS to identify gynecologic anti-cancer compounds using libraries of approved drugs and bioactive compounds (AID 1345084; further: nearly all actives have a fitted effect of over 55% in size)). Conditions: Gynecologic cancer cell panel viability, ATPlite luminescence, 48 h; series mostly up to 57.5 µM; activity change, negative = cytotoxicity: at the top concentration.
Procedure, shortened: (§1)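 Luminescence from the ATPlite ATP-monitoring reagent indicates viable cell number; lower signal means cytotoxicity. Cells received compound 16 h after seeding and were exposed for 48 h across five concentrations.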
On the % scale 0 is the no-effect control and ±100 the full control effect.

Q: How did the “activity change, negative = cytotoxicity” value turn out when `COC(=O)C1=C(C)NC(COC(N)=O)=C(C(=O)OC(C)C)C1c1cccc(Cl)c1Cl` (centres undefined) was run?
A: 14.1% (inactive)

Q: How did the “activity change, negative = cytotoxicity” value turn out when `CC(=O)OCC(=O)[C@@]1(O)[C@H](OC(C)=O)C[C@H]2[C@@H]3CCC4=CC(=O)C=C[C@]4(C)[C@@]3(F)[C@@H](O)C[C@@]21C` was run?
A: -3.96% (inactive)

Q: `O=C(c1ccccc1)c1ccccc1` was tested. Which “activity change, negative = cytotoxicity” value did it give?
A: -3.08% (inactive)

Q: For `C[C@H]1C[C@@H]2[C@H]([C@@H](O)C[C@@]3(C)[C@H]2CC[C@]3(O)C(=O)CO)[C@@]2(C)C=CC(=O)C=C12`, which “activity change, negative = cytotoxicity” value is on record?
A: -5.36% (inactive)

The compounds below were run on SKOV3 in the same assay as above. Conditions: Gynecologic cancer cell panel viability, ATPlite luminescence, 48 h; series mostly up to 57.5 µM; activity change, negative = cytotoxicity: at the top concentration.
Procedure, shortened: as §1

Q: `NCC(=O)O` was tested. Which “activity change, negative = cytotoxicity” value did it give?
A: 1.83% [at 25.3 µM] (inactive)

Q: For `O=C(O)CCC(=O)OC[C@@H](NC(=O)C(Cl)Cl)[C@H](O)c1ccc([N+](=O)[O-])cc1`, which “activity change, negative = cytotoxicity” value is on record?
A: 8.47% (inactive)

Q: How did the “activity change, negative = cytotoxicity” value turn out when `O=C(COCCOCCOCC(=O)Nc1c(I)cc(I)c(C(=O)O)c1I)Nc1c(I)cc(I)c(C(=O)O)c1I` was run?
A: 4.89% (inactive)

Q: `CC(=O)[C@@]1(O)CC[C@H]2[C@@H]3C[C@H](C)C4=CC(=O)CC[C@]4(C)[C@H]3CC[C@@]21C` was tested. Which “activity change, negative = cytotoxicity” value did it give?
A: 3.85% (inactive)

Q: With `CCN(CC)CC(=O)OCC(=O)[C@@]1(O)CC[C@H]2[C@@H]3CCC4=CC(=O)CC[C@]4(C)[C@H]3[C@@H](O)C[C@@]21C` as the compound, how does the “activity change, negative = cytotoxicity” value read?
A: -7.71% (inactive)

Q: `C[C@@]12CCC[C@H]1[C@@H]1CC[C@H]3C[C@@H](O)CC[C@]3(C)[C@H]1CC2` was tested. Which “activity change, negative = cytotoxicity” value did it give?
A: 22.2% (inactive)

Q: `CCCCC(CC)COC(=O)c1ccccc1C(=O)O` (centres undefined) was tested. Which “activity change, negative = cytotoxicity” value did it give?
A: -1.01% [at 116 µM] (inactive)

Q: With `N=C(N)c1ccc(OCCCOc2ccc(C(=N)N)cc2)cc1` as the compound, how does the “activity change, negative = cytotoxicity” value read?
A: 1.64% (inactive)

Q: `CC(C)(C)CC(=O)OCC(=O)[C@@]1(O)CC[C@H]2[C@@H]3CCC4=CC(=O)C=C[C@]4(C)[C@H]3[C@@H](O)C[C@@]21C` was tested. Which “activity change, negative = cytotoxicity” value did it give?
A: -32.3% (inactive)

Q: Which “activity change, negative = cytotoxicity” value does the source give for `CN=C(N)NC(=O)Nc1c(C)cccc1C` here?
A: 5.05% (inactive)
